Results published in PubChem BioAssay AID686979 (National Center for Advancing Translational Sciences (NCATS), 2013).
Where “and” joins values, the source holds several entries; their conditions need not be identical. Equal entries are not always repeated. The campaign covered roughly 420,000 compounds. About 50,000 (12%) were called active. Roughly 26% stayed inconclusive and do not appear here. The list comes from a sample in which actives are over-represented; it also holds similar structures and randomly drawn compounds. Entries that show only a call come without a potency. Unmarked numbers belong to inactive results. The call rests on the fitted dose curve; in most records, active means well fitted inhibition curve with a large enough effect; inconclusive means small, poorly fitted or top-dose-only effect; inactive means flat fitted curve, though single readings scatter.

Experiment: qHTS for Inhibitors of human tyrosyl-DNA phosphodiesterase 1 (TDP1): qHTS in cells in presence of CPT; further: nearly all actives have a fitted effect of over 55% in size
Conditions: chicken DT40 Tdp1-/-;hTDP1 cells + 20 nM CPT, ATP luminescence, 48 h; series mostly up to 46.2 µM
Summary of the method: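 Chicken DT40 Tdp1-/- cells complemented with human TDP1, 400 cells/well, exposed to compounds plus 20 nM camptothecin for at least 48 h at 37 C; viability read as ATP content by CellTiter-Glo luminescence.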
Potency means the concentration at half of the fitted maximal effect.

Structure (SMILES)	Potency	activity change, negative = growth inhibition
O=C(CN(CC1CCCO1)C(=O)CNS(=O)(=O)c1ccc(F)cc1)NCc1ccco1 (configuration not stated)	inactive	
CC(=O)Nc1ccc(NC(=O)CSc2nnnn2C2CCCCC2)cc1	inactive	
CCN(CC(=O)NCc1cccs1)C(=O)/C=C/c1ccc(C)cc1	inactive	
CCCCNC(=O)c1c[nH]c2ccc(S(=O)(=O)Nc3ccc(OCC)cc3)cc2c1=O	inactive	
COc1cc(Nc2nc3ccc(Cl)cc3n3cnnc23)cc(OC)c1OC	20.6 µM (active)	
Cc1ccc2nc(C)cc(N/N=C/c3ccc(F)cc3)c2c1	inactive	
COc1ccc(C)cc1N1C(=O)[C@@H]2C[C@H]1CN2Cc1cccc(OC)c1O		-12.7% [at 9.04 µM]
CC(=O)Nc1cccc(-c2cc(NC=O)c3ncc(-c4ccc(F)c(Cl)c4)n3c2)c1	23.1 µM (active)	
CCCCOc1ccc(NC(=O)[C@@H]2CCCN2C(=O)C2CCN(S(=O)(=O)c3ccc(C)cc3)CC2)cc1	inactive	
c1ccc(-c2nc(NCc3ccco3)c3ccccc3n2)cc1	16.4 µM (active)	
Cc1cc(C)nc(SCc2cn3c(C)cc(C)nc3n2)n1	inactive	
CCc1nc(N2CCN(C(C)=O)CC2)c2c3c(sc2n1)CCCC3	inactive	
CCn1c(SC)nc(O)c(C(c2ccc(OC)c(O)c2)c2c(O)nc(SC)n(CC)c2=O)c1=O	inactive	
COc1ccc(OCC(=O)Nc2nnc(-c3ccco3)s2)cc1	inactive	
CC[C@@]1(C(=O)OC)N[C@H](CN(C)C(C)=O)[C@@H]2C(=O)N(C)C(=O)[C@@H]21	inactive	
CN1C(=O)c2ccc(C(=O)Nc3ccc(Br)cn3)cc2C1=O	inactive	
C/C(=N\NC(=S)NCc1ccccc1)C1CCCCC1	6.51 µM (active)	
CCc1ccc(C(=O)NN=C2CCCCCC2)s1	inactive	
c1ccc(C[C@H]2CNCCN2CCC23CC4CC(CC(C4)C2)C3)cc1	10.3 µM (active)	
COc1ccc(CN(Cc2ccc(OC)cc2)C(=O)c2cccs2)cc1	inactive	
O=C(Cn1cc(C(=O)C2CC2)c2ccccc21)Nc1ccccc1Cl	inactive	
CCCNC(=O)NC(=O)COC(=O)CC(NC(N)=O)c1ccc(Cl)cc1 (configuration not stated)	inactive	
CSCCC(NS(=O)(=O)c1ccc2c(c1)oc(=O)n2C)C(=O)NCc1ccccc1 (configuration not stated)	inactive	
CCOc1ccc(Nc2nc(Cl)nc(N3CCN(c4ccc(OC)cc4)CC3)n2)cc1	18.4 µM (active)	
CCOc1ccc(CNC(=O)c2cccc(Nc3nc4ccccc4n4nnnc34)c2)cc1OC	inactive	

Structure (SMILES)	Potency	activity change, negative = growth inhibition
Cc1nnsc1C(=O)N/N=C/c1cccc(C(F)(F)F)c1	inactive	
COCCN1C(=O)N[C@@H](CCc2ccccc2)[C@H](C(C)=O)[C@H]1C	inactive	
O=C(O)c1ccc(-n2nc(-c3ccccc3)c3ccccc3c2=O)cc1	inactive	
CCN1C(=NCCc2cccnc2)N[C@@H](c2ccccc2)[C@H](C(=O)OC)[C@H]1C	inactive	
O=S(=O)(c1ccccc1)c1nc(Cc2ccccc2)oc1N1CCOCC1	inactive	
O=S1(=O)CC(N2CCN(c3ccccn3)CC2)CN1Cc1ccc(F)cc1 (configuration not stated)	inactive	
CC(C)NC(=S)N1CCN(S(C)(=O)=O)CC1	inactive	
COc1ccc(Cn2c(=O)c3oc4ccccc4c3n(CC(=O)Nc3ccc(F)cc3F)c2=O)cc1	inactive	
Cn1c(=O)c2c(n3c4ccccc4nc13)NC(=O)CC2c1cccc(Cl)c1 (configuration not stated)	inactive	
O=C(COC(=O)c1ccco1)Nc1ccc(Cl)cn1	inactive	
Cc1ccc(S(=O)(=O)N2C[C@]3(O)C[C@@H]4C(=O)N(c5ccccc5)C(=O)[C@@H]4C[C@]3(OC(=O)NC3CC3)C2)cc1	inactive	
Cc1cccc(N(C(=O)c2csnn2)C(C(=O)NCc2ccccc2)c2ccncc2)c1 (configuration not stated)	inactive	
CCOC(=O)c1ccc(NC(=O)Cn2cnc3cc(C)c(C)cc32)cc1	1.16 µM (active)	
COc1ccc(-n2c(C)nc3c(cnn3-c3ccccc3)c2=O)cc1	29.1 µM (active)	
CCOc1ccc(NC(=O)CN(C)C(=O)CSc2ccccc2)cc1OCC	inactive	
CCCCC(NS(=O)(=O)c1ccc(C)cc1)C(=O)Oc1ccc2c3c(c(=O)oc2c1)CCC3 (configuration not stated)	inactive	
O=C(NC(=S)NC1CCS(=O)(=O)C1)c1cccc([N+](=O)[O-])c1 (configuration not stated)	inactive	
CCOC(=O)N1CCN(C(=O)c2cn(C)c3ccc(S(=O)(=O)N(CC)CC)cc3c2=O)CC1	inactive	
COc1ccccc1-c1noc(CSc2nc(C)cc(=O)[nH]2)n1	inactive	
CCn1c(SCc2cc(=O)n3ccsc3n2)nc2ccccc21	inactive	
O=C(Nc1ccc(Br)cc1)c1cccc(NC(=O)C2C3CC4OC(=O)C2C4C3)c1 (configuration not stated)	inactive	
CCC(=O)Oc1cccc(C(=O)Nc2ccc(-c3nnc(-c4ccco4)o3)cc2)c1	6.51 µM (active)	
Nc1nc(SCC(=O)Nc2cc(C(F)(F)F)ccc2Cl)[nH]c(=O)c1NC(=O)c1ccco1	inactive	
CCc1cccc(C)c1NC(=O)COC(=O)CC1CCCC1	inactive	
CCOc1cc(NC(=O)Nc2ccccc2)c(OCC)cc1NC(=O)CC	inactive	

Structure (SMILES)	Potency	activity change, negative = growth inhibition
O=C(CN1CCN(S(=O)(=O)c2cccc(Cl)c2)CC1)N1CCCCC1	inactive	
C=CCn1c(CNS(=O)(=O)c2ccc(Br)cc2)nnc1SC	inactive	
OC[C@@H]1CN(Cc2ccc(Cl)cc2)C[C@H](n2cnc3c(NCc4ccncc4)ncnc32)O1	inactive	
O=C(Nc1ccncc1)c1ccc(Cl)c([N+](=O)[O-])c1	11.6 µM (active)	
O=S(=O)(Nc1ccc(-n2cnnn2)cc1)c1ccc(Cl)cc1	inactive	
Cc1ccc(Cl)cc1NC(=O)COC(=O)C1CCCCC1	inactive	
O=C(c1ccc2c(c1)N(Cc1ccc(F)cc1)C(=O)CS2)N1CCOCC1	inactive	
N#Cc1nc(-c2ccc(OCc3ccccc3)cc2)oc1NCCCN1CCOCC1	20.6 µM (active)	
Cc1cc(OCc2cc(C(=O)NCc3cc(C(C)C)no3)no2)cc(C)c1Cl	inactive	
O=c1c(CCc2ccccc2)nc2cncnc2n1C1CC1	inactive	
CCN(CC)C(=O)C1=C(C)N(Cc2ccc(F)cc2)C(=O)C(CC(=O)NC2CCCC2)C1 (configuration not stated)	inactive	
O=C(N[C@H]1CC[C@H](CC(=O)N2CCCCC2)O[C@@H]1CO)c1cccc(F)c1	inactive	
O=C(NN1C(=O)C2CCCCC2C1=O)c1ccco1 (configuration not stated)	inactive	
COCCNC(=O)C1CCN(S(=O)(=O)c2ccc3c(c2)OCCO3)CC1	inactive	
Cc1ccc(CNC(=O)CCc2c(C)nc3c(c(C)nn3-c3ccccc3)c2C)cc1	inactive	
O=S(=O)(c1ccc(Br)cc1)c1nc(-c2ccccc2)oc1N1CCOCC1	inactive	
Cc1ccc(/C=N/NC(=O)C2=NNC(c3ccccc3)(c3ccccc3)C2)c(O)c1	4.61 µM (active)	
COc1ccccc1NC(=S)N1CCN(c2ccc(F)cc2)CC1	inactive	
Cc1cc(C)c(NC(=O)CN2C(=O)NC(Cc3ccccc3)C2=O)c(C)c1 (configuration not stated)	inactive	
O=C(O)CCC(=O)Nc1ccc(OCC2CCCO2)cc1 (configuration not stated)	inactive	
COc1ccc(Cn2ccn(CC(=O)Nc3cc(C)ccc3C)c(=O)c2=O)cc1	inactive	
CCN(CC)C(=O)c1sc(NC(=O)c2ccco2)c(C#N)c1C	inactive	
COc1ccc(S(=O)(=O)N(CC(=O)N/N=C/c2ccc(C(=O)O)cc2)Cc2ccccc2)cc1OC	inactive	
CC[C@]1(O)C[C@@H]2CN(CCc3c([nH]c4ccccc34)[C@@](C(=O)OC)(c3cc4c(cc3OC)N(C)[C@H]3[C@@](O)(C(=O)OC)[C@H](OC(C)=O)[C@]5(CC)C=CCN6CC[C@]43[C@@H]65)C2)C1	65.1 nM (active) and 47.3 nM (active) and 146 nM (active)	
Cc1ccc(-c2cn3c(n2)sc2cc(C(=O)NCCCc4ccccc4)ccc23)cc1	14.6 µM (active)	

Structure (SMILES)	Potency	activity change, negative = growth inhibition
C/C(CC(=O)NC(C)c1ccccc1)=N\NC(N)=S (configuration not stated)	inactive	
CNC[C@@H]1Oc2c(NS(C)(=O)=O)cccc2C(=O)N([C@@H](C)CO)C[C@H]1C	inactive	
COc1ccccc1C(=O)NC(CCSC)C(=O)NNC(=O)c1csc(N2CCOCC2)n1 (configuration not stated)	inactive	
NC(=O)c1ccc(-c2csnn2)cc1	inactive	
CCCN(CC1CC1)C(=O)COC(=O)c1ccc(C)cc1O	inactive	
Cc1ccc(C(=O)CSc2nnc(Cn3nnc4ccccc43)n2C)cc1	inactive	
OC(CNC1CCCC1)COc1ccc(F)cc1 (configuration not stated)	inactive	
CCN([C@H](CO)C(C)C)S(=O)(=O)c1ccccc1Br	inactive	
COc1ccc(-c2cc(C(=O)N(C)CC(=O)Nc3ccccc3Cl)c3ccccc3n2)cc1OC	20.6 µM (active)	
Cc1cccc(NC(=O)C2CCN(S(=O)(=O)c3c(C)noc3/C=C/c3ccco3)CC2)c1	16.4 µM (active)	
Cc1cc(/C=C2\SC(=Nc3ccc(N4CCOCC4)cc3)N(C)C2=O)c(C)n1-c1cccnc1	inactive	
COc1ccccc1C1C(C(=O)N2CCCCC2)=C(C)Nc2nc3ccccc3n21 (configuration not stated)	inactive	
CC(=O)c1sc(N/N=C/c2ccc(C(C)C)cc2)nc1C	inactive	
CCC(C)[C@H](NC(=O)N1CCn2c1nc1ccccc12)C(=O)NCc1ccc(OC)cc1 (some centres not stated)	20.6 µM (active)	
COc1ccc(NC(=O)c2cc(-c3cc(OC)c(OC)c(OC)c3)nc3ccccc23)c(OC)c1	13 µM (active)	
COC(=O)COc1ccc2oc(=O)cc(C)c2c1	inactive	
CC(=O)c1ccc(N2Cc3ccccc3C2)cc1	inactive	
COc1ccc(-c2cc(C(=O)NCc3ccco3)no2)cc1OC	inactive	
CCOc1ccccc1NC(=O)Cn1c(=O)n(Cc2ccccc2)c(=O)c2c(C)c(C(=O)N(C)C)sc21	inactive	
COc1ccc(N2CCN(C(=O)CCNC(=O)c3ccc(Br)cc3)CC2)cc1	inactive	
CCN1CN(Cc2ccccc2)CNC1=S	inactive	
O=C1[C@H]2[C@@H](c3ccc(C(F)(F)F)cc3)N[C@]3(CCCN(Cc4ccc(Cl)cc4)C3=O)[C@H]2C(=O)N1Cc1ccccc1	16.4 µM (active)	
